Several values for one entry are separate records, joined by “and”; a condition that tells them apart may be missing. Equal entries are not always repeated. Results filed as inconclusive are left out. Where a call stands in place of a potency, no number is given. A number with no mark means an inactive call. Activity calls are given as the source filed them. Unless noted, calls come from the whole dose curve; as a rule, active = well fitted curve in the direction sought with a large enough effect in the repeat runs; inconclusive = weak or mixed curves; inactive = no such curve, though single readings can be large; an effect the other way counts as inactive or inconclusive.
Legend:
[1] = qHTS assay to identify small molecule antagonists of the thyroid receptor (TR) signaling pathway - cell viability counter screen (AID 743064); note: nearly all actives have a fitted effect of over 50% in size; note: potency is the fitted concentration of half-maximal effect
Outline: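 Rat GH3 pituitary tumor cells stably expressing two TR response elements driving luciferase were plated, rested 4 h, then dosed with library compounds and T3 (1 nM final). After 23.5 h at 37 °C, CellTiter-Fluor was added for 30 min and fluorescence recorded.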

[2] = qHTS assay to identify small molecule antagonists of the thyroid receptor (TR) signaling pathway (AID 743065); note: nearly all actives have a fitted effect of over 55% in size; note: potency is the fitted concentration of half-maximal effect
Outline: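 Antagonism measured as loss of luciferase signal in GH3 cells stably carrying a TRE-luciferase reporter, co-treated with compound and T3 (1 nM final) for 23.5 h at 37 C. Viability was read in the same well by CellTiter-Fluor.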

[3] = test system: thyroid hormone receptor (rat, GH3 cells); experiment: qHTS assay to identify small molecule agonists of the thyroid receptor (TR) signaling pathway (AID 743066; calls by dose curve)
[4] = target: Estrogen receptor (Homo sapiens) (UniProt P03372); experiment: qHTS assay to identify small molecule antagonists of the estrogen receptor alpha (ER-alpha) signaling pathway (AID 743069; active = well fitted curve in the direction sought with a large enough effect in the signal ratio in the repeat runs, not every such curve was filed as active; the % refers to the signal ratio)
Outline: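 Compound effects are measured against 17beta-estradiol stimulation in HEK293 cells with a UAS-controlled beta-lactamase reporter for ER-alpha. Exposure lasts 18 hr at 37C; LiveBLAzer B/G FRET substrate follows for 2 hr at room temperature.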

[5] = qHTS assay to identify small molecule antagonists of the estrogen receptor alpha (ER-alpha) signaling pathway - cell viability counter screen (AID 743074; calls by dose curve;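 note: HEK293 cells carrying ER-alpha-UAS-bla reporter stimulated with 17beta-estradiol; nearly all actives have a fitted effect of over 45% in size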)
[6] = target: Estrogen receptor (Homo sapiens) (UniProt P03372); experiment: qHTS assay to identify small molecule agonists of the estrogen receptor alpha (ER-alpha) signaling pathway (AID 743075; calls by dose curve)
[7] = target: Estrogen receptor (Homo sapiens) (UniProt P03372); experiment: qHTS assay to identify small molecule agonists of the estrogen receptor alpha (ER-alpha) signaling pathway using the BG1 cell line (AID 743079); conditions: BG1Luc4E2 cells, ERE-luciferase agonist, 22 h; note: nearly all actives have a fitted effect of over 20% in size; note: potency is the fitted concentration of half-maximal effect
[8] = qHTS assay to identify small molecule antagonists of the estrogen receptor alpha (ER-alpha) signaling pathway using the BG1 cell line (AID 743080; calls by dose curve;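 note: BG1 cells stimulated with 17beta-estradiol alongside compound; nearly all actives have a fitted effect of over 25% in size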)
Outline: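 BG1-Luc-4E2 cells (endogenous full-length ER-alpha, stable 4×ERE-luciferase) were starved 5 days in phenol-red-free medium with 10% charcoal-stripped FBS, plated 24 h, then given compound plus 17beta-estradiol for 21.5 h at 37 C; ONE-Glo luminescence read after 30 min.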

[9] = qHTS assay to identify small molecule antagonists of the estrogen receptor alpha (ER-alpha) signaling pathway using the BG1 cell line - cell viability counter screen (AID 743081);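 note: compound given together with 17beta-estradiol as the ER stimulus; nearly all actives have a fitted effect of over 45% in size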
[10] = target: Aromatase (Homo sapiens) (UniProt P11511); experiment: qHTS assay to identify aromatase inhibitors (AID 743083); note: nearly all actives have a fitted effect of over 55% in size
Chain of Aromatase (Homo sapiens) (P11511 whole entry, looked up): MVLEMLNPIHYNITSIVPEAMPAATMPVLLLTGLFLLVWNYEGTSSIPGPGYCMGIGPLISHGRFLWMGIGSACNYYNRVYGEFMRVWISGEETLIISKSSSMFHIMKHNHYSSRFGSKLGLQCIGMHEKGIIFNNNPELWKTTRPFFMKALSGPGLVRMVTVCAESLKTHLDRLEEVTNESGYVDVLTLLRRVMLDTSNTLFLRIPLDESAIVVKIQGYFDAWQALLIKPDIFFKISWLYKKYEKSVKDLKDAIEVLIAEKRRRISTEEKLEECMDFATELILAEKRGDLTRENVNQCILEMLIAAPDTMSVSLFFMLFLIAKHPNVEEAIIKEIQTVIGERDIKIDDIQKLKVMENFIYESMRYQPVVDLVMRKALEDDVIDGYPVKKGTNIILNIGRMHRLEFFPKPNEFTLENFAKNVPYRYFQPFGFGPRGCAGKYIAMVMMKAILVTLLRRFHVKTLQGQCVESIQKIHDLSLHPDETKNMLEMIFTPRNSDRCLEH

Chain of Estrogen receptor (Homo sapiens) (P03372 whole entry, looked up): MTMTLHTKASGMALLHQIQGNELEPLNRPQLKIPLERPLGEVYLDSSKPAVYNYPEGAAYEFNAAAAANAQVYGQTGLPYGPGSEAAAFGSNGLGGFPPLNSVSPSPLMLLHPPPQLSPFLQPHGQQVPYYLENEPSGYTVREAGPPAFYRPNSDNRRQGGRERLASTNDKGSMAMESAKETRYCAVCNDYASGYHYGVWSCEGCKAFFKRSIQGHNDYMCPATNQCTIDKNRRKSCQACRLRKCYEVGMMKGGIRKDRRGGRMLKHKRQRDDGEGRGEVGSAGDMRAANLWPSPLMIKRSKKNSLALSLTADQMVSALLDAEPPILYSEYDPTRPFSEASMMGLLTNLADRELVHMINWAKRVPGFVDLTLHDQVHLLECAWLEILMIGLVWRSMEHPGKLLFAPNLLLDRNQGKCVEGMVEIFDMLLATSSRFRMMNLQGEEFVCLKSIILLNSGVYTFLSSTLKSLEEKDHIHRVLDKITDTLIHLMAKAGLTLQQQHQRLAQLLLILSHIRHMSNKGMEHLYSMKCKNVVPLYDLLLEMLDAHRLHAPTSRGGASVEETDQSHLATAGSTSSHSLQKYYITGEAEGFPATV

Compound	Potency [1]	Potency [2]	Potency [3]	Potency [4]	Potency [5]	Potency [6]	activation ([7]; at 70.3 µM (top of the series))	Potency [8]	Potency [9]	Potency [10]	activation ([7]; at 95 µM (top of the series))	Potency [7]
[O-][Br+2]([O-])O	inactive	inactive	inactive	inactive	inactive	inactive	1.35%	inactive	inactive	inactive		
CC(C)(C)C(=O)Cl	inactive	inactive	inactive	inactive	inactive	inactive		inactive	inactive	inactive	-4.71%	
ClCOCCl	inactive	inactive	inactive	inactive	inactive	inactive		inactive	inactive	inactive		61.4 µM (active)
CCOC(=O)CCl	inactive	inactive	inactive	inactive	inactive	inactive	26.5%	inactive	inactive	inactive		
O=[N+]([O-])CCO	inactive	inactive	inactive	inactive	inactive	inactive		inactive	inactive	inactive	-2.33%	
CCN[C@@H](C)Cc1ccccc1	inactive	inactive	inactive	inactive	inactive	inactive		inactive	inactive	inactive	0.895%	
COc1cc(CCN)cc(OC)c1OC	inactive	inactive	inactive	inactive	inactive	inactive		inactive	inactive		-6.66%	
CNC(=O)Oc1ccccc1C(C)C	inactive	inactive	inactive	inactive	inactive	inactive	-4.06%	inactive	inactive	inactive		
CS(=O)(=O)Cl	inactive	inactive	inactive	inactive	inactive	inactive		inactive	inactive	inactive	7.45%	
CCOP(=O)(CN(CCO)CCO)OCC	inactive	inactive	inactive	inactive	inactive	inactive	-2.5%	inactive	inactive	inactive		
C[C@H](N)C(=O)c1ccccc1	inactive	inactive	inactive	inactive	inactive	inactive	-5.09%	inactive	inactive	inactive	4.39%	
NNC(N)=O	inactive	inactive	inactive	inactive	inactive	inactive		inactive	inactive	inactive	-3.44%	
CCCCOC(C)=O	inactive	inactive	inactive	inactive	inactive	inactive		inactive	inactive	inactive	-9.13%	
COC(=O)c1ccccc1CS(=O)(=O)NC(=O)Nc1nc(OC)cc(OC)n1	inactive	inactive	inactive	inactive	inactive	inactive	1.94%	inactive	inactive	inactive		
CCCN1CCC[C@@H]2Cc3[nH]ncc3C[C@H]21	inactive	inactive	inactive	inactive	inactive	inactive	-4.44%	inactive	inactive	inactive		
CCC1(CC)C(=O)C=CNC1=O	inactive	inactive	inactive	inactive	inactive	inactive	10.4%	inactive	inactive	inactive		
COc1cccc([C@@]2(O)CCCC[C@@H]2CN(C)C)c1	inactive	inactive	inactive	inactive	inactive	inactive	7.73%	inactive	inactive	inactive		
CNC(=O)NC(O)C(Cl)(Cl)Cl (stereo not given)	inactive	inactive	inactive	inactive	inactive	inactive	2.72%	inactive	inactive	inactive		
CCCCCCCC(=O)Cl	inactive	inactive	inactive	inactive	inactive	inactive		inactive	inactive	inactive	-1.47%	
CCNc1nc(NCC)nc(SC)n1	inactive	inactive	inactive	inactive	inactive	inactive	-15.9%	inactive	inactive	inactive		
ClC1=C(Cl)C2(Cl)C(CBr)CC1(Cl)C2(Cl)Cl (stereo not given)	26.6 µM (active) and 48.6 µM (active)	26.6 µM (active) and 43.3 µM (active)	inactive	inactive	inactive	inactive	-8.81% and -11.5%	inactive	inactive	inactive		

Source: PubChem BioAssay (Tox21)
